# Laboratory results taken from ChEMBL document CHEMBL1961873, “Compounds: GSK PKIS; Assays: Nanosyn kinase panel” (2012).
# Columns and labels:
# [1] = target: Sphingosine kinase 1 (Homo sapiens) (UniProt Q9NYA1); settings: at 1 µM;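 further: mean SPHK1 inhibition value reported from the GSK PKIS kinase panel screen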
# [2] = target: T1, Sphingosine kinase 2 (Homo sapiens) (UniProt Q9NRA0); settings: at 0.1 µM
# T1 sequence (whole entry): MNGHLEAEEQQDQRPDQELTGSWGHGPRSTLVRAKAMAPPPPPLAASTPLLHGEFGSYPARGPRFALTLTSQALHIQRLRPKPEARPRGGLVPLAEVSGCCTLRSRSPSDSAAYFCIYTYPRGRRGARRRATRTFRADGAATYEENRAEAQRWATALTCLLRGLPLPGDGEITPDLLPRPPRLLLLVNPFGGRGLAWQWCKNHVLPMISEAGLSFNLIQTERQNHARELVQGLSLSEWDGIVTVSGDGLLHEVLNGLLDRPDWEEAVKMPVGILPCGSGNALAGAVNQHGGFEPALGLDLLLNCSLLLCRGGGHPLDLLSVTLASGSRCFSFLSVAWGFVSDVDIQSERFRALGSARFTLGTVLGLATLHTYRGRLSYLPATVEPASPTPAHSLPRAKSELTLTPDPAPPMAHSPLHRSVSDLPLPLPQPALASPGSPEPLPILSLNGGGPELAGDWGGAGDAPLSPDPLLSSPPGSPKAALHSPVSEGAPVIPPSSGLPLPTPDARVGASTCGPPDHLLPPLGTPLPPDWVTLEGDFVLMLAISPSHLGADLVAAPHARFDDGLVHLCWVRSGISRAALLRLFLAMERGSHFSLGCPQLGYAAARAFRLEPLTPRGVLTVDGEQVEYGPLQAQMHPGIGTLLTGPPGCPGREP
# [3] = target: T1, Sphingosine kinase 2 (Homo sapiens); settings: at 1 µM
# [4] = target: Casein kinase II subunit alpha (Homo sapiens) (UniProt P68400); settings: at 0.1 µM
# [5] = target: Casein kinase II subunit alpha (Homo sapiens) (UniProt P68400); settings: at 1 µM
# [6] = target: T2, Inhibitor of nuclear factor kappa-B kinase subunit alpha (Homo sapiens) (UniProt O15111); settings: at 0.1 µM
# T2 sequence (whole entry): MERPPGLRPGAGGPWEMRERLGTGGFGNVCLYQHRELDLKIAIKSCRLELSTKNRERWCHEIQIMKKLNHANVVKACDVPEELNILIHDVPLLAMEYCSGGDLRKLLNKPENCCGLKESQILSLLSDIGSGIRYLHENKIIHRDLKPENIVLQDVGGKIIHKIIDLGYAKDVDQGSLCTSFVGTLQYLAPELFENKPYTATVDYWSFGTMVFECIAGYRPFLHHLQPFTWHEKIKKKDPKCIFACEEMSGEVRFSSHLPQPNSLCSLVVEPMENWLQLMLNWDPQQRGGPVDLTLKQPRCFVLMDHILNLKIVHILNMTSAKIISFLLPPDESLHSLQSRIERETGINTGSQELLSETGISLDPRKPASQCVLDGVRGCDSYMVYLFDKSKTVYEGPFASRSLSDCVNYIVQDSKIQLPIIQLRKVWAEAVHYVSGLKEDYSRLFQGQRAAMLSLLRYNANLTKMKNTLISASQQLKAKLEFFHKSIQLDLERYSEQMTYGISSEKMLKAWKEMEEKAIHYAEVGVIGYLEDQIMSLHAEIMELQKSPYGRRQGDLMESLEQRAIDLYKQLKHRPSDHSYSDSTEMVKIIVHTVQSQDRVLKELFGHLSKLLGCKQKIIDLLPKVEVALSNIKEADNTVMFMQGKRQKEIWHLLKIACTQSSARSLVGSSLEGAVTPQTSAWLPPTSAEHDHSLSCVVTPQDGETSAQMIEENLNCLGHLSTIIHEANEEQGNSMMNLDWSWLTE
# [7] = target: T2, Inhibitor of nuclear factor kappa-B kinase subunit alpha (Homo sapiens); settings: at 1 µM
# [8] = target: T3, Inhibitor of nuclear factor kappa-B kinase subunit beta (Homo sapiens) (UniProt O14920); settings: at 0.1 µM
# T3 sequence (whole entry): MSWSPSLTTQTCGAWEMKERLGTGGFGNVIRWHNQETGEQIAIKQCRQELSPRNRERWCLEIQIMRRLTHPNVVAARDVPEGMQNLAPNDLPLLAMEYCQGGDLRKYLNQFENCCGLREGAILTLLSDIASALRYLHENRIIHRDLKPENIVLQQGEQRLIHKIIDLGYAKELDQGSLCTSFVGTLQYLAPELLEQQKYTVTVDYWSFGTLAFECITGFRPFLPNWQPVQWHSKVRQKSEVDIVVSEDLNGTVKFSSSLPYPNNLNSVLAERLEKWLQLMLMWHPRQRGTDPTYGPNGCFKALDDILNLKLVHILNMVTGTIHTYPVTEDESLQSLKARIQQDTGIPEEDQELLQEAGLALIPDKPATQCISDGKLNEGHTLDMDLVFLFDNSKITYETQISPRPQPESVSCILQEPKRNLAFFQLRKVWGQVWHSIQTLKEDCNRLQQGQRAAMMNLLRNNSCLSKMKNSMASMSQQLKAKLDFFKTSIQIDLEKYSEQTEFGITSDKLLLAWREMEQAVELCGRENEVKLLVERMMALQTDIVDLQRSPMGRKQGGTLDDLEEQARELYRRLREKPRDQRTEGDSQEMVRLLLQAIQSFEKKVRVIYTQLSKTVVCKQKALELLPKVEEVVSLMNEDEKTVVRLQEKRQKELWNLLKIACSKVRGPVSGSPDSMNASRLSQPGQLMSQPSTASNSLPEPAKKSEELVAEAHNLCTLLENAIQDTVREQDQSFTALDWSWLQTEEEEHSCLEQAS
# [9] = target: T3, Inhibitor of nuclear factor kappa-B kinase subunit beta (Homo sapiens); settings: at 1 µM
# [10] = target: T4, Inhibitor of nuclear factor kappa-B kinase subunit epsilon (Homo sapiens) (UniProt Q14164); settings: at 0.1 µM
# T4 sequence (whole entry): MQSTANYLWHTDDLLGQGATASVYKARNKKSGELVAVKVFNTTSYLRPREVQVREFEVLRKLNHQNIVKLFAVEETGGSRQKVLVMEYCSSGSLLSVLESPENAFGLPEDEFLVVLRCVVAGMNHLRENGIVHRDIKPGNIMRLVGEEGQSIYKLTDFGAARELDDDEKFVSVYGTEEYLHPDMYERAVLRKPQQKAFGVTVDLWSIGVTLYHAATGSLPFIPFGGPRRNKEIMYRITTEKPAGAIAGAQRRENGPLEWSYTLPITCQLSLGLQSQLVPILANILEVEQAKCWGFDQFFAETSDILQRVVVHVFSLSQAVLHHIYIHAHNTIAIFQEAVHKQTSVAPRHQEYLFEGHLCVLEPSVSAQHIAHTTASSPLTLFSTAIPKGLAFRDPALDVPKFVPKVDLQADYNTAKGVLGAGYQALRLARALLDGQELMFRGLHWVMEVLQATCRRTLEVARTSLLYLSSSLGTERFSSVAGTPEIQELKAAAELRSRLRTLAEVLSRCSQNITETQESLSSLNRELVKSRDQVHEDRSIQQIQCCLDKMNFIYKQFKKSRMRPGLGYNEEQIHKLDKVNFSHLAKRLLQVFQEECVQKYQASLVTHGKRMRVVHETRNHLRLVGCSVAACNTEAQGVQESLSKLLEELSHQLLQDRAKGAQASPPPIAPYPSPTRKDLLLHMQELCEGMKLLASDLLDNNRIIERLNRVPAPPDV
# [11] = target: T4, Inhibitor of nuclear factor kappa-B kinase subunit epsilon (Homo sapiens); settings: at 1 µM
# [12] = target: T5, Serine/threonine-protein kinase Nek1 (Homo sapiens) (UniProt Q96PY6); settings: at 0.1 µM
# T5 sequence (whole entry): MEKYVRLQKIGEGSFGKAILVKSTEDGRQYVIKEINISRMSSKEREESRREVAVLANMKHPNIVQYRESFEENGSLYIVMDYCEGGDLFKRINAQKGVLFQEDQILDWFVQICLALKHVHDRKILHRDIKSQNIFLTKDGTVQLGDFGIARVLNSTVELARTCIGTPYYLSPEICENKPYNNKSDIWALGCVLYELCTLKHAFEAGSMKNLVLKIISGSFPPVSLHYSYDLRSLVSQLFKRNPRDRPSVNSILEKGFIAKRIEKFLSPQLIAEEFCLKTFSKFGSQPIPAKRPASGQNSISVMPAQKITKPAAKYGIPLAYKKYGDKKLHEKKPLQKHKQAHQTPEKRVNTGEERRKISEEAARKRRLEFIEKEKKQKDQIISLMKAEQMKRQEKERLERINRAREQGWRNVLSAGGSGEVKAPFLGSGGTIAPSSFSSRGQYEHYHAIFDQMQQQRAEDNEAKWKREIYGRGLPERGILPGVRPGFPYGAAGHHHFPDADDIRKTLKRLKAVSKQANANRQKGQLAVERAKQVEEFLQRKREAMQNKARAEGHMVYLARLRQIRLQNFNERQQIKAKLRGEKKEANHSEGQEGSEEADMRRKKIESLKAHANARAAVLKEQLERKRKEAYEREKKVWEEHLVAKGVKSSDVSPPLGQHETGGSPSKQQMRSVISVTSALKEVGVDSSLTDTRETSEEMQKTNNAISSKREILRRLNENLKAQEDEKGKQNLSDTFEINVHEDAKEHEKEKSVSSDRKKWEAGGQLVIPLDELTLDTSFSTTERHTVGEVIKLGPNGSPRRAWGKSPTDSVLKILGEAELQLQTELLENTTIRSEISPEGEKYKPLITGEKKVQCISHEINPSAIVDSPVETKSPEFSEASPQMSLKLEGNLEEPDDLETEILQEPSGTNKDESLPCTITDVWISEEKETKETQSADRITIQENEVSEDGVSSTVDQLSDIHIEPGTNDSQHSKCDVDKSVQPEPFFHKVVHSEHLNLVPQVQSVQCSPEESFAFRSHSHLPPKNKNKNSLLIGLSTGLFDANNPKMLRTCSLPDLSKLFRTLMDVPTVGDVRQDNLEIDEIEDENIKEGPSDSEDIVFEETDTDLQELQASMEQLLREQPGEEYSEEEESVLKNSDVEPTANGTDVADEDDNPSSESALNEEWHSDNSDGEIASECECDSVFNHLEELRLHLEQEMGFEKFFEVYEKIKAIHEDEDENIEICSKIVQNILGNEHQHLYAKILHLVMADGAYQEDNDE
# [13] = target: T5, Serine/threonine-protein kinase Nek1 (Homo sapiens); settings: at 1 µM
# [14] = target: T6, Serine/threonine-protein kinase Nek2 (Homo sapiens) (UniProt P51955); settings: at 0.1 µM
# T6 sequence (whole entry): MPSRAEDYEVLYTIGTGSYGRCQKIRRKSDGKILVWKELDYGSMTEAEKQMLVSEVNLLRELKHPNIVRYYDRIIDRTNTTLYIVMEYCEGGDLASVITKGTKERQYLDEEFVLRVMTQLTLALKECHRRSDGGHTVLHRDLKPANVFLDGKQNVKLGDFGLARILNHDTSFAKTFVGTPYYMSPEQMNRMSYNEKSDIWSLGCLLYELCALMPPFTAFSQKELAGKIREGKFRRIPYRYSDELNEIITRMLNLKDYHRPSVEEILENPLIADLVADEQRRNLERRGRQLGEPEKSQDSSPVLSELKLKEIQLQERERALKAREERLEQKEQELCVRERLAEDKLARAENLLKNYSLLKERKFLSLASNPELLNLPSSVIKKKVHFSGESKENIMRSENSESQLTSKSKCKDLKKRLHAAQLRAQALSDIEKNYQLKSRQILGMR
# [15] = target: T6, Serine/threonine-protein kinase Nek2 (Homo sapiens); settings: at 1 µM
# [16] = target: Serine/threonine-protein kinase Nek6 (Homo sapiens) (UniProt Q9HC98); settings: at 0.1 µM
# [17] = target: Serine/threonine-protein kinase Nek6 (Homo sapiens) (UniProt Q9HC98); settings: at 1 µM
# [18] = target: Serine/threonine-protein kinase Nek7 (Homo sapiens) (UniProt Q8TDX7); settings: at 0.1 µM
# [19] = target: Serine/threonine-protein kinase Nek7 (Homo sapiens) (UniProt Q8TDX7); settings: at 1 µM
# [20] = target: T7, Serine/threonine-protein kinase Nek9 (Homo sapiens) (UniProt Q8TD19); settings: at 0.1 µM;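 further: reported value is the mean percent inhibition of NEK9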
# T7 sequence (whole entry): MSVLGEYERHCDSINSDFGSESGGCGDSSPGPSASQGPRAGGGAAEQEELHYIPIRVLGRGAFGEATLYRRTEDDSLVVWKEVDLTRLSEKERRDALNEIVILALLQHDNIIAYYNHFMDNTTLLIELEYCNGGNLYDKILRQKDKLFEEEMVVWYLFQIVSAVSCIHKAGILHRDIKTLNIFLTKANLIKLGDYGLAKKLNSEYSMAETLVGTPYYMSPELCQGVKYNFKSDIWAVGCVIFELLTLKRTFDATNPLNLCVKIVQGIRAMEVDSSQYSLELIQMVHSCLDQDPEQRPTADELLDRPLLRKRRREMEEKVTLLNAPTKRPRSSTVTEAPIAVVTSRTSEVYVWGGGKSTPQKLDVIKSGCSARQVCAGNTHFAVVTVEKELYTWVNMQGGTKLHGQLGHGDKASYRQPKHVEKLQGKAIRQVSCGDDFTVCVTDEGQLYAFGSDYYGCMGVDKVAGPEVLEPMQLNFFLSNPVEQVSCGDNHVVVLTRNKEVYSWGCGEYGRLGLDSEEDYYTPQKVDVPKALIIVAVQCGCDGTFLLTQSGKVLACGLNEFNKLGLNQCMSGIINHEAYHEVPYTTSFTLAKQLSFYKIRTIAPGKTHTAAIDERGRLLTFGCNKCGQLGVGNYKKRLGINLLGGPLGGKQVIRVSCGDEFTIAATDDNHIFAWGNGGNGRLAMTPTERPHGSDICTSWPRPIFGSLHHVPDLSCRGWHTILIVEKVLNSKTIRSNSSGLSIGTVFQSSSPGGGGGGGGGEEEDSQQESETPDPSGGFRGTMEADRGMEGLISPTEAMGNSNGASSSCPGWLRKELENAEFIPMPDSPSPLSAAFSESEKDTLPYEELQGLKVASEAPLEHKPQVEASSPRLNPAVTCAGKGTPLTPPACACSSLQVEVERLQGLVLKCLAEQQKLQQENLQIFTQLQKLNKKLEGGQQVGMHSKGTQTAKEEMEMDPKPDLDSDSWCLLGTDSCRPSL
# Sequence of Serine/threonine-protein kinase Nek7 (Homo sapiens) (Q8TDX7 whole entry, looked up): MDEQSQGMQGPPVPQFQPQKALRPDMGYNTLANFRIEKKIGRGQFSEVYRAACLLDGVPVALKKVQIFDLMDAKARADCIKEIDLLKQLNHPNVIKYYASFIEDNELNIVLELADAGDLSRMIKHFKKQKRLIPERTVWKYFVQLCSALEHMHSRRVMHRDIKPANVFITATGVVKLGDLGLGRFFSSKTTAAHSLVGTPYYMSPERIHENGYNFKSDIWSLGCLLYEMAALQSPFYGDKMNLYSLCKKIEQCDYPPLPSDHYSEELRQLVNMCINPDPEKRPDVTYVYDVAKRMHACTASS
# Sequence of Serine/threonine-protein kinase Nek6 (Homo sapiens) (Q9HC98 whole entry): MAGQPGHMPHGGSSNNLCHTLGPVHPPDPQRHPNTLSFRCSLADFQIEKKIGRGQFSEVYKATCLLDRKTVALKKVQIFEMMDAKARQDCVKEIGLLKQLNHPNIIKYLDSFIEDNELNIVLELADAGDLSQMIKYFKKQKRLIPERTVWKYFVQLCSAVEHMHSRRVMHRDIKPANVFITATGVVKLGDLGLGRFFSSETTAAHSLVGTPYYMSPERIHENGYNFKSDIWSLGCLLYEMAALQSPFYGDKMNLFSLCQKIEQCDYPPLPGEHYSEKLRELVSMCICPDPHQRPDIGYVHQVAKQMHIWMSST
# Sequence of Casein kinase II subunit alpha (Homo sapiens) (P68400 whole entry, looked up): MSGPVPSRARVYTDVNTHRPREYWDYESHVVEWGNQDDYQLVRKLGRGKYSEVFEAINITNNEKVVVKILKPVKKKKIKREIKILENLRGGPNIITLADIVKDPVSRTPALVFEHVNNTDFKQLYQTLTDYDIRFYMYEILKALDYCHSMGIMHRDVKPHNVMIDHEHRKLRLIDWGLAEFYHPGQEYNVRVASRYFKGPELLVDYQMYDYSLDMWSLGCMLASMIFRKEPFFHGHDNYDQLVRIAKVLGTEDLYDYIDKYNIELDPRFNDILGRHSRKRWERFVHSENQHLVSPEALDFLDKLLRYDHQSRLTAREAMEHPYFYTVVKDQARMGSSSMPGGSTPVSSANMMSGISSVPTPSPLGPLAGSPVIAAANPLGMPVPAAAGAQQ
# Sequence of Sphingosine kinase 1 (Homo sapiens) (Q9NYA1 whole entry): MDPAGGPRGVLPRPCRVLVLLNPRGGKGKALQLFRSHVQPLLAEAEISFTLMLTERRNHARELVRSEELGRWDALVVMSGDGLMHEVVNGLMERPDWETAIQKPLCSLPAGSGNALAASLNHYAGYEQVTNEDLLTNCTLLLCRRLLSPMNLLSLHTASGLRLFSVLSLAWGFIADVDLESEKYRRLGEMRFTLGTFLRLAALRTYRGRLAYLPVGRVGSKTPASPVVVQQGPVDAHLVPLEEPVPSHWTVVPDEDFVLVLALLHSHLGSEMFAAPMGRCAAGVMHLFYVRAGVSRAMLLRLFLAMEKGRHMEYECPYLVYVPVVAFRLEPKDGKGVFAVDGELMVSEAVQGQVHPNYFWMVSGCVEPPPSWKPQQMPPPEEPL
compound,measurement,setting,value
Nc1nc(-c2ccccn2)c(-c2ccc3ncccc3n2)s1,inhibition,[1],-3.49%
same,inhibition,[2],-0.63%
same,inhibition,[3],-3.19%
same,inhibition,[4],2.62%
same,inhibition,[5],10.1%
same,inhibition,[6],4.74%
same,inhibition,[7],9.42%
same,inhibition,[8],4.18%
same,inhibition,[9],4.54%
same,inhibition,[10],3.83%
same,inhibition,[11],5.46%
same,inhibition,[12],2.32%
same,inhibition,[13],4.91%
same,inhibition,[14],3.61%
same,inhibition,[15],2.7%
same,inhibition,[16],3.95%
same,inhibition,[17],1.16%
same,inhibition,[18],3.03%
same,inhibition,[19],2.77%
same,inhibition,[20],6.33%
